The values below come from PubChem BioAssay AID652010 (The Scripps Research Institute Molecular Screening Center, 2013).

One may read the inhibition as the drop in the measured response relative to a control, in per cent.

The whole screen tested about 370,000 compounds, of which about 4,100 (1.1%) were called active. The sample holds actives, similar compounds and a random draw of the others, so the mix is not that of the screen. A number with no mark means an inactive call.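 How the source made its calls: active means inhibition above the mean over all tested compounds plus 3 SD (cut at about 3.6% in these data); inactive means the rest.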

The test in a line: relief of DAX-1 repression of SF-1 activity – cell-based, luminescence, SF-1 (NR5A1), full-length DAX-1, primary screen (AID 652010).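 Further: 0% = DAX-1 cells with DMSO and 100% = cells lacking DAX-1 with DMSO.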 To be noted: HEK293T StAR-luciferase reporter, SF-1/DAX-1 repression relief; at 6.8 µM; stronger effect = higher value. Background: In a reporter assay the amount or activity of a reporter protein is the signal.
For `Cc1ccc(OCC(=O)Oc2ccccc2[N+](=O)[O-])cc1`, the inhibition was 0.05%. As to `COc1cc(OC)cc(-c2nc(=S)n3ccsc3n2)c1`, the inhibition was -0.3%. For the compound `O=c1c2ccccc2nc2n1C(CSc1ccc(Cl)cc1)CN2` (centres undefined), the inhibition is 0.41%.

For `Cc1ccc(CN2CCC(N3CCC(C(=O)NCC4CCCO4)CC3)CC2)o1` (centres undefined), the inhibition was 0.9%.

`COc1ccc(NC(=O)c2ccc(OC)cc2)cc1`: the inhibition was 4.59% (active). As to `O=C(NCCc1ccccn1)c1nc(Cn2cc([N+](=O)[O-])cn2)no1`, the inhibition is 0.2%. `Nc1ccc(C(=O)Nc2ccccc2N)cc1`: the inhibition was 15.9% (active).

As for `FC(F)(F)Oc1ccc(-c2cn3cccnc3n2)cc1`, the inhibition was 1.35%. `CC1CCN(C(=O)COC(=O)c2cc(=O)[nH]c3ccccc23)CC1`: the inhibition was 9.38% (active). Take `N#Cc1c(NC(=O)c2ccc(N3CCOCC3)c([N+](=O)[O-])c2)sc2c1CCCC2`: the inhibition was 0.44%. Next, `CS(=O)(=O)N(CC(=O)Nc1ccc(F)cc1)C1CCCCC1`: -0.02%; `O=C(N[C@H](C(=O)N1CCC[C@H]1C(=O)NCCc1ccccc1Cl)c1ccccc1)c1ccccc1`: -0.28%. Turning to `COc1ccc(-n2c(SCC(=O)NC3CCCC3)nnc2-c2ccncc2)cc1`, the inhibition was -0.56%.

On to `CC1CCN(c2ccc(C(=O)O)cc2NS(=O)(=O)c2ccc(Br)s2)CC1`, for which the inhibition is -1.22%.

Consider `O=S1(=O)c2ccc(Br)cc2-n2nncc2CN1Cc1cccc(Cl)c1`, for which the inhibition was -0.73%. Next, `O=C(COC(=O)c1cc(=O)[nH]c2ccccc12)NCc1cccc(Cl)c1`: -1.15%.

With `O=C(NCc1cccs1)C1CCN(S(=O)(=O)c2ccccc2[N+](=O)[O-])CC1`, the inhibition was 0.71%. With `Cc1nn(C(=O)c2ccoc2C)c(N)c1-c1ccccc1`, the inhibition was 3.82% (active). `CC[C@]12c3[nH]c4cc(CCC(=O)N(C)C)ccc4c3CCN1C(=O)[C@@H](CC(=O)NCCCn1ccnc1)C[C@@H]2C(=O)N1CCN(C(=O)C2CC2)CC1`: the inhibition is -0.23%. Turning to `S=c1[nH]nc(/C=C/c2ccccc2)o1`, the inhibition is -0.19%.

For the compound `CC(=O)OC12CCCN(C1)/C(=C/c1ccncc1)C2` (centres undefined), the inhibition was 0.29%. For the compound `COc1ccc(-c2c(NC(=O)c3ccco3)oc3ccc(Cl)cc3c2=O)cc1`, the inhibition is -0.46%. Next, `COc1ccc2nc(SCc3ccccc3)nc(C)c2c1`: 5.06% (active); `CN(Cc1ccccc1)C(=O)COC(=O)/C=C/c1ccc2c(c1)OCO2`: 0.06%; `COc1ccc(CCNC(=O)CSc2nc3c([nH]2)c(=O)n(C)c(=O)n3C)cc1`: 0.31%.

Consider `Nc1ccc2c(c1)C(O)c1ccc(Cl)cc1-2` (centres undefined), for which the inhibition is 0.66%. Turning to `Cc1ccc(Cn2cc(COC(=O)N(C)Cc3ccccc3)nn2)cc1`, the inhibition is -0.12%. Next, `NS(=O)(=O)c1ccc2nc(NC(=O)C3=COCCO3)sc2c1`: 9.6% (active).

With `O=S(=O)(Nc1cccc(-c2ccc(N3CCOCC3)nn2)c1)c1ccc(Cl)c(Cl)c1`, the inhibition is 0.25%. Turning to `CCc1cc(C(=O)N(CC)CC(=O)Nc2c(F)cccc2F)sc1C`, the inhibition is -0.69%.

Take `Cc1ccc(-c2nc(-c3cccnc3)sc2CC(=O)Nc2ccc(C)c(Cl)c2)cc1`: the inhibition was -0.1%. Consider `Cc1ccccc1Nc1nc(N)nc(COC(=O)CCC(=O)c2ccc(F)cc2)n1`, for which the inhibition is 1.74%.

On to `COc1cccc(Cn2cc(COC(=O)Nc3ccc(F)cc3)nn2)c1`, for which the inhibition was -0.2%.

Consider `CC(C)N(Cc1nnc(-c2ccc(Cl)cc2)o1)C(=O)C1=COCCO1`, for which the inhibition was -1.6%. As to `CCc1ccccc1NC(=O)CSc1nnc(-c2cccs2)o1`, the inhibition is -1.18%. `CCC(C)c1ccc(O)c(/C=N/O)c1` (centres undefined): the inhibition was 0.8%. As to `CCOc1cc(/C=N/O)ccc1OCc1ccccc1F`, the inhibition was 0.47%.

`CC(C)=CCc1c(O)c(CC=C(C)C)c2occ(-c3ccc(O)cc3)c(=O)c2c1O`: the inhibition is 0.21%. Take `O=C(N1CCOCC1)N1CC[C@H]2[C@H](CCCN2Cc2ccc(F)cc2)C1`: the inhibition is 0.58%. On to `COc1cc(SC)ccc1C(=O)Nc1cc(C)ccn1`, for which the inhibition is 4.19% (active). Next, `CCOC(=O)[C@]12CCCCC/C=C\1N(Cc1ccc(OC)cc1)C(=O)[C@H]2CC(=O)N1CCOCC1`: -0.42%. Next, `O=[N+]([O-])c1ccc2c(c1)C(O)n1nc(-c3ccccc3)nc1S2` (centres undefined): -0.33%; `CNc1ccc([N+](=O)[O-])cc1C(=O)O`: 0.42%. Turning to `N#Cc1c(NC(=O)C2CCCO2)sc2c1CCCCC2` (centres undefined), the inhibition was 3.86% (active). Take `O=C(C1CCC(=O)N(C2CC2)C1)N1CCN(c2ccc(Cl)cc2)CC1` (centres undefined): the inhibition is -0.61%. Regarding `COc1ccc(-c2csc(-c3cccs3)n2)cc1OC`, the inhibition was 7.97% (active). In the case of `O=C(CCc1nnc2ccc(NCc3ccco3)nn12)Nc1cc(F)ccc1F`, the inhibition was 1.27%. As to `O=C(Nc1ccc([N+](=O)[O-])cc1)OCCc1ccccn1`, the inhibition is -0.01%. Next, `COc1ccc2cc(CCl)c(Cl)nc2c1`: -0.14%. Consider `CCOC(=O)C1CSCCS(=O)(=O)N1Cc1ccc(Cl)cc1` (centres undefined), for which the inhibition was -1.28%. Consider `CCCCCCNC(=O)O[C@H]1CN(C(=O)OC(C)C)N(C(=O)OC(C)C)[C@@H]2CN(S(=O)(=O)c3ccc(C)cc3)C[C@]12O`, for which the inhibition was 4.45% (active). Regarding `O=C(NCC1CCCO1)c1ccc(S(=O)(=O)Nc2ccc(F)cc2)cc1` (centres undefined), the inhibition is 0.67%. On to `O=C(O)C1CCCN1S(=O)(=O)c1ccc(Br)cc1` (centres undefined), for which the inhibition was 0.15%. In the case of `C=CCN1C(=O)[C@@H](CC(=O)NCCCOCCCC)[C@]2(C(=O)OCC)CCCCC/C=C/12`, the inhibition is 0.1%. Next, `COc1ccccc1-c1cc(C(=O)N2CCCCC2)no1`: 9.11% (active); `O=C(NCCc1ccccc1)Oc1ccc(Cl)cc1`: 0.42%. Turning to `O=C(NCCc1ccc(F)cc1)c1ccc(S(=O)(=O)N2CCCCC2)cc1`, the inhibition is -1.79%. For `C=CCn1c(SCC(=O)/C(C#N)=C(\C)N)nc2sc(C)c(C)c2c1=O`, the inhibition is -0.39%. In the case of `Cc1ccc(-n2c(SCC(=O)Nc3cccc4ccccc34)nnc2-c2ccco2)cc1`, the inhibition is -1.09%.
